Source: PubChem BioAssay (NCI)
About 83,000 compounds went through this panel and 20% of them were active in at least one assay; those are over-represented in the sample as a whole.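 48-hour exposure, single concentration, 96-well plates; percent growth endpoint where 0 means no net growth. Active: below 10.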 Values without a mark were called inactive. Active and inactive are the calls of the source.

What follows are compounds tested on RPMI-8226 leukemia (assay: NCI-60 one-dose screen, 48 h (100 = growth as untreated, 0 = no growth, -100 = all killed)). Conditions: 10 µM unless noted.
Method: Growth inhibition of the RPMI-8226 human tumor cell line is measured as a screen for anti-cancer activity. Cells are grown in 96 well plates and exposed to the test compound for 48 hours. Compounds are tested at a single concentration, which is 10^-5 M for most compounds. The reported endpoint is percent growth (GI% or GIPRCNT), where numbers from 0 - 100% represent growth inhibition, and numbers from -100% - 0 represent cell death. For example, a value of 40 represents 60% growth inhibition. A value of 0 means no net growth occurred over the course of the experiment. A value of -40 indicates 40% of cells at the beginning of the experiment died by the end of the experiment. A value of -100 means all cells are dead at the end of the experiment.
NCI-60 Human Tumor Cell Lines Screen was performed using the standard one-dose NCI protocol, which is described in more detail at https://dtp.cancer.gov/discovery_development/nci-60/default.htm.
Compounds with GIPRCNT values below 10 were considered active. Activity score was based on GIPRCNT using the following formula: […]
Score is 0 for GIPRCNT values of 100 or above, 50 for GIPRCNT values of 0, and 100 for GIPRCNT values of -100.

Row | SMILES | growth
1 | O=C(Nc1ccc(Cl)cc1)Nc1ccc(Cl)c(Cl)c1 | -27.6% (active)
2 | COc1ccc2nc(N=Nc3c(O)ccc4ccccc34)sc2c1 | 38.1%
3 | CC(C)Sc1nc(NN)c(C#N)c(-c2ccccc2)n1 | 100%
4 | O=C(Nc1ccc2cc3ccc(NC(=O)NC4CCCCC4)cc3nc2c1)NC1CCCCC1 | 85.6%
5 | C=C1C(=O)O[C@H]2[C@H]1CC/C(COC(=O)/C=C/c1c[nH]c3ccccc13)=C\CC[C@@]1(C)O[C@@H]21 | -34.3% (active)
6 | Cc1nc2sc(C(=O)Nc3cccc(Br)c3)c(N)c2cc1C(=O)c1ccc(C(F)(F)F)cc1 | 88.6%
7 | COc1cccc(NC(=O)c2cccc(-c3cc(=O)c4c(OC)c(OC)c(OC)cc4o3)c2)c1 | 17%
8 | CCN(CC)CCCC(Nc1c2ccc(Cl)cc2nc2ccc(OC)cc12)c1ccc(Cl)cc1 (stereo not given) | -18.6% (active)
9 | OC(c1ccccc1)c1ccccn1 (stereo not given) | 101%
10 | Cc1cc(C(=O)Nc2ncnc3nc[nH]c23)no1 | 95%
11 | C=C(C)[C@H]1CC/C(C)=C/CC[C@]2(C)O[C@H]2CC/C(COC(=O)[C@@H](OC(C)=O)[C@H](NC(=O)c2ccccc2)c2ccccc2)=C\[C@@H]1O | 54.8%
12 | Cn1ncc2c(Nc3ccccc3Cl)nc(Cl)nc21 | 62.1%
13 | CCNC(=O)c1[nH]cc(-c2ccc(OC)cc2)c1-c1cc(OC)cc(OC)c1 | 87.7%
14 | CCNNC(=O)[C@@H]1[C@H](c2cc(OC)c(OC)c(OC)c2)c2cc3c(cc2[C@H](O)[C@H]1CO)OCO3 | 32.8%
15 | O=C1/C(=C\c2cn(Cc3ccccc3)c3ccc(Br)cc23)c2ccccc2N1c1c(Cl)cccc1Cl | 104%
16 | Cc1ccc(C2C3CC4CCCCC4N3[C@@]3(C(=O)Nc4cc(Cl)ccc43)C2C(=O)c2nc3ccccc3[nH]2)cc1 (stereo not given in full) | 9.27% (active)
17 | CS(=O)(=O)c1ccc(-c2cc(-c3nnc(SCC(=O)Nc4ccc(C(=O)/C=C/c5ccc(Cl)cc5)cc4)n3-c3ccccc3)c3ccccc3n2)cc1 | 74.2%
18 | COc1ccc(OC)c(/C=C/[C@H]2O[C@@H](C)[C@H](O)[C@@H]2O)c1 | 95.3%
19 | COc1ccc(/C=C2\COc3ccc(-c4ccccc4)cc3C2=O)cc1O | -21.6% (active)
20 | COc1ccc(-c2nc(SCC(C)C)nc(N/N=C(/C)c3ccc(OC)c(OC)c3)c2C#N)cc1 | 71.3%

Row | SMILES | growth
21 | CCCNC(=O)Oc1ccc(/C(=C(\C)c2ccccc2)c2ccc(OCCN3CCCCC3)cc2)cc1 | 57.7%
22 | Fc1ccc(-n2cc(COc3ncnc4sc5c(c34)CCCC5)nn2)cc1Cl | 96%
23 | CCCCCCc1nc2nc(Cl)c(Cl)nc2[nH]1 | 28.2%
24 | CCCCCCOc1ccc(/C=N/Nc2cc(C)nc3ccc(Br)cc23)cc1 | -42.4% (active)
25 | COc1ccc(NC(=O)c2sc3nc(C)c(C(O)c4ccc(OC)cc4)cc3c2N)cc1 (stereo not given) | 39.8%
26 | CCCCCCNC(=O)Oc1ccc(/C(=C(/CC)Cc2ccccc2)c2ccc(OCCN(CC)CC)cc2)cc1 | 26.8%
27 | CCN1C(=O)N(CC)C2NC(SC)=NC21 (stereo not given) | 157%
28 | O=C(O)CCCCCCCCCCCCCCC(=O)O | 93.8%
29 | COc1cccc(/C=C2\COc3ccc(-c4ccccc4)cc3C2=O)c1 | -31.4% (active)
30 | COc1ccncc1C#Cc1cncc(C(=O)Nc2ccc(CN3CCN(C)CC3)c(C(F)(F)F)c2)c1 | 25.8%
31 | COc1ccc2c(c1)OC13Oc4cc(OC)ccc4C=C1CCCC3=C2 | -20.6% (active)
32 | CCN1C(=O)/C(=c2\sc3n(c2=O)NC2C(N=3)N(CC)C(=O)N2CC)c2ccccc21 (stereo not given) | 64.9%
33 | FC(F)(F)c1cccc(Oc2ccc(Nc3ncnc4ccc(OCCCN5CCOCC5)cc34)cc2Cl)c1 | 32%
34 | CCNC(=S)NNC(=O)c1cc2ccc1CCc1ccc(cc1)CC2 | 102%
35 | O=C(Nc1sc2c(c1C(=O)O)CCCC2)c1cccc(C(F)(F)F)c1 | 80.9%
36 | COc1cccc(C(Cc2ccccc2)Nc2ccccc2)c1OC (stereo not given) | 89.7%
37 | O=S(=O)(c1cccc(NC2=Nc3cccc4cccc2c34)c1)N1CCCC1 | 48.8%
38 | O=C(Nc1nc2ccc(C(=O)N3CCN(c4ccc(Cl)c(Cl)c4)CC3)cc2s1)c1ccc(NCCc2ccccc2)c([N+](=O)[O-])c1 | 85.5%
39 | C=C1C(=O)O[C@H]2[C@H]1CC/C(CNC(=O)/C=C/c1ccc(Br)cc1)=C\CC[C@@]1(C)O[C@@H]21 | -33.7% (active)
40 | N#C/C(=C\c1ccc(Br)cc1)n1nnc2cccc(F)c21 | -19.6% (active)
